According to the supplement of paper PMC6555819:

Tests used:
Experiment in all cases: PBM binding z-score (relative to random genomic background probes); higher = stronger binding; sequences stand for … in GC…GCGATTGACAGCGTAGAATGAAGG
[1] = test system: PPARg:RXRa DBDmut IVT, anti-RXR (DBD mutation: RXRa K156A/R161A, NR concentration 270 nM, RXRa partner concentration 90 nM)
In short: (§1)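 Each nuclear receptor dimer, without ligand, was incubated for 1 h on custom Agilent 4×180K protein-binding microarrays. Binding was detected with antibodies against each partner (one per run), and scanned fluorescence was regression-normalized. The binding z-scores are referenced to random human genomic background probes.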

[2] = test system: PPARg:RXRa IVT, anti-PPARg (NR concentration 270 nM, RXRa partner concentration 90 nM)
In short: as §1

[3] = test system: PPARg DBDmut:RXRa IVT, anti-PPARg (DBD mutation: PPARg1 K132A/R137A, NR concentration 270 nM, RXRa partner concentration 90 nM)
In short: as §1

[4] = test system: PPARg DBDmut IVT, anti-PPARg (DBD mutation: PPARg1 K132A/R137A, NR concentration 270 nM)
In short: as §1

[5] = test system: PPARg homodimer (NR concentration 180 nM)
In short: as §1

[6] = test system: PXR:RXRa (NR concentration 270 nM, RXRa partner concentration 90 nM)
In short: as §1

[7] = test system: PXR homodimer (NR concentration 270 nM)
In short: as §1

[8] = test system: RARa:RXR (NR concentration 270 nM, RXRa partner concentration 90 nM)
In short: as §1

[9] = test system: RARa homodimer (NR concentration 270 nM)
In short: as §1

[10] = test system: RARb:RXRa (NR concentration 270 nM, RXRa partner concentration 90 nM)
In short: as §1

[11] = test system: RARb homodimer (NR concentration 270 nM)
In short: as §1

[12] = test system: RARg:RXRa (NR concentration 270 nM, RXRa partner concentration 90 nM)
In short: as §1

[13] = test system: RARg homodimer (NR concentration 270 nM)
In short: as §1

[14] = test system: RXRa DBDmut IVT, anti-RXR (DBD mutation: RXRa K156A/R161A, NR concentration 90 nM)
In short: as §1

[15] = test system: RXRa homodimer (NR concentration 180 nM)
In short: as §1

[16] = test system: THRa:RXRa (NR concentration 90 nM, RXRa partner concentration 90 nM)
In short: as §1

[17] = test system: THRa homodimer (NR concentration 90 nM)
In short: as §1

[18] = test system: VDR homodimer (NR concentration 270 nM)
In short: as §1

| Sequence | PBM binding z-score [1] | PBM binding z-score [2] | PBM binding z-score [3] | PBM binding z-score [4] | PBM binding z-score [5] | PBM binding z-score [6] | PBM binding z-score [7] | PBM binding z-score [8] | PBM binding z-score [9] | PBM binding z-score [10] | PBM binding z-score [11] | PBM binding z-score [12] | PBM binding z-score [13] | PBM binding z-score [14] | PBM binding z-score [15] | PBM binding z-score [16] | PBM binding z-score [17] | PBM binding z-score [18] |
| --- | --- | --- | --- | --- | --- | --- | --- | --- | --- | --- | --- | --- | --- | --- | --- | --- | --- | --- |
| ACTATTAGATGACTTAGGGCAACCGATACGACGC | 0.577 | 0.319 | 1.54 | 1.42 | 1.03 | -0.0258 | 0.554 | 0.143 | 1.38 | 0.885 | 1 | 0.918 | 1.25 | 0.754 | 0.767 | 1.04 | 0.469 | 0.377 |
| TAGCCTAGGTCATTGGGCCAGTATGGTACGCATC | 2.56 | 3.68 | 0.116 | 0.266 | 1.26 | 1.38 | -0.75 | 2.07 | -0.00791 | 3.44 | 2.8 | 3.75 | 3.81 | 1.46 | 2.73 | 2.81 | 0.583 | 0.715 |
| GAAACAGGGTCAGCTAGAGGCCAGAGTATGGAAA | 2.53 | 3.11 | 0.33 | -0.985 | 3.56 | 3.46 | -0.0723 | 4.93 | 0.262 | 4.14 | 3.26 | 6.78 | 4.43 | 1.52 | 4.28 | 3.13 | 0.117 | 0.821 |
| ATACCAAGGTGATCGTGATGTCGTTGATACTAAC | 0.486 | 0.996 | 0.919 | 1.1 | 0.247 | -0.038 | 0.104 | 0.057 | 0.517 | 0.325 | 0.279 | 0.25 | 0.334 | 0.0865 | 0.28 | 0.81 | 0.541 | 0.117 |
| TCTTGTAGATCAAGCAGGTTAAGACAGCCTGAGT | 1.59 | 0.85 | 0.703 | 0.0402 | -0.449 | 0.414 | 0.135 | 0.668 | -0.0996 | 0.151 | 0.295 | -0.0241 | -0.105 | 0.547 | 0.368 | 0.23 | -0.66 | -0.155 |
| CCTAACGGGTCAAGGTTATAGCACGGGTGGTACG | 0.873 | 2.74 | -0.204 | -0.102 | 2.32 | 2.84 | 0.496 | 3.76 | 1.14 | 3.9 | 3.19 | 4.47 | 4.4 | 0.639 | 4.35 | 2.8 | 0.625 | 1.37 |
| ATATGTAGGTTATCGGGTCGTTCAGTTTGCGCAT | 7.3 | 6.87 | 1.68 | 1.58 | 1.6 | 1.91 | 2.09 | 1.62 | 1.26 | 1.42 | 1.68 | 1.39 | 1.28 | 1.06 | 1.57 | 1.93 | 1.55 | 2.55 |
| CCGACTCGGGCAAGGTTACCATAACGCACAGCCA | 0.68 | 0.196 | -0.901 | -1.26 | -0.121 | 0.246 | -0.0787 | 0.655 | -0.459 | 1.33 | 1.08 | 1.01 | 0.939 | -0.233 | 1.11 | 1.19 | 0.176 | -0.43 |
| CTCGAAAGCTCGGTTGAGGTGAGTATACGGATAA | -0.672 | -0.193 | -0.22 | -0.607 | -0.84 | -0.305 | -0.679 | 0.034 | -0.648 | -0.166 | -0.282 | -0.264 | -0.254 | -0.28 | -0.256 | 1.85 | 1.03 | -0.293 |
| CTACCAAGGTGAACGAGGTCGTTGATTACTATTC | 2.17 | 2.89 | 0.126 | -0.713 | 0.838 | 3.54 | 2.67 | 2.7 | 0.278 | 2.3 | 2.24 | 2.13 | 1.32 | 1.85 | 2.26 | 3.36 | 2.17 | 3.61 |
| CCAGACAGGTGAGATGGTAACTCAGCCTCGATTA | 0.95 | 0.00345 | -0.391 | -0.721 | 0.16 | -0.343 | 0.189 | -0.347 | 0.738 | 0.229 | 0.103 | 0.164 | 0.225 | -0.124 | -0.0452 | -0.143 | 0.146 | 0.202 |
| CCTCACGGGTCACTCCAGGTTATAGCATCGGAGT | 0.962 | 1.92 | -0.553 | -0.76 | 1.7 | 4.86 | 0.245 | 3.93 | 0.83 | 3.69 | 3.09 | 4.28 | 4.2 | 1.49 | 4.07 | 4.79 | 0.721 | 1.94 |
| CAAACTAGGTCAGAGGTCAAAGTCGAGCCAACCA | 8.29 | 8.85 | 2.06 | 4.69 | 5.7 | 6.37 | 2.49 | 8.36 | 2.29 | 5.18 | 5.04 | 7.59 | 6.79 | 2.96 | 9.16 | 4.3 | 2.24 | 4.21 |
| GCTTACGGGTCAAAGGCTATAGCATGAATAGAAT | 3.78 | 4.33 | 0.463 | 0.898 | 1.36 | 3.22 | 0.0124 | 4.4 | -0.0609 | 3.69 | 2.54 | 4.79 | 4.31 | 1.73 | 6.17 | 2.45 | -0.68 | 0.708 |
| TCTGCTAGGTCAACGATGTTCAGCTAATCTGCTA | 4.36 | 4.43 | 0.0539 | 0.546 | 0.745 | 1.4 | -0.689 | 2 | -0.343 | 4.15 | 2.97 | 3.73 | 4.24 | 1.03 | 2.47 | 2.73 | 0.88 | -0.288 |
